# Test results taken from PubChem BioAssay (NCI).
# Compounds without any hit were thinned out: in the full panel of roughly 83,000, 20% have a hit.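 Compound tested at a single concentration for 48 hours in 96-well plates; a percent growth value below 10 was scored as active.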 Values without a mark were called inactive. The source made the active and inactive calls.
# Tested on: EKVX NSCLC
# Test: NCI-60 one-dose screen, 48 h (100 = growth as untreated, 0 = no growth, -100 = all killed)
# Settings: 10 µM
row,Compound,growth
1,N#Cc1c(NC(=O)c2ccc(C(O)(C(F)(F)F)C(F)(F)F)cc2)sc2c1CCC(=O)C2,-89.6% (active)
2,Cn1cc(-c2cc(N)n3nc(-c4c[nH]c5ccc(Br)cc45)cc3n2)c2cc(Br)cnc21,-84.1% (active)
3,COc1cc2c(cc1OC)CN(CCCCOc1cc(O)c3c(=O)cc(-c4ccccc4)oc3c1)CC2,76.6%
4,N#Cc1c(NC(=O)c2ccc(C(F)(F)F)cc2C(F)(F)F)sc2c1CCC(=O)C2,-57.5% (active)
5,O=C1Nc2ccc(Cl)cc2/C1=C/c1cccc(OCc2ccccc2)c1,19.4%
6,O=c1cc(-c2ccccc2)oc2cc(OCCCCNCc3ccccc3)cc(O)c12,25.1%
7,CC1=N/C(=C\c2ccc(N(C)C)cc2)C(=O)N1CCc1ccc(S(N)(=O)=O)cc1,95.2%
8,CC(=O)OC[C@@]1(C)C2CC[C@]3(C)C(CC=C4C5CC(C)(C)CC[C@]5(C(=O)Nc5ccccc5)CC[C@]43C)[C@@]2(C)C[C@@H](OC(C)=O)[C@@H]1OC(C)=O (some centres undefined),26.8%
9,Cc1ccc(-c2cc(-c3cc4ccccc4nc3Cl)[nH]c(=S)n2)cc1,50%
10,O=c1cc(-c2ccccc2)oc2cc(OCCCNCc3ccccc3)cc(O)c12,8.87% (active)
11,COc1ccc(C(=O)Nc2sc3c(c2C#N)CCC(=O)C3)cc1C(F)(F)F,-0.293% (active)
12,Cc1cc(C)cc(Oc2cccc(-c3c(C)nnn3C3CCN(CCN(C)C)CC3)n2)c1,39.7%
13,Nc1nnc(-c2c[nH]c3ccc(F)cc23)c(-c2c[nH]c3ncccc23)n1,65.1%
14,O=C1Nc2cc(Cl)ccc2/C1=C/c1cccc(OCc2ccc(Br)cc2F)c1,10.5%
15,Nc1nc(-c2ccccc2)cc(-c2cc3ccccc3nc2Cl)n1,80.1%
16,Cc1cc(C(F)(F)F)ccc1C(=O)Nc1sc2c(c1C#N)CCC(=O)C2,-25.5% (active)
17,O=C(CSc1nnc(-c2ccc3nc(-c4ccccc4)[nH]c3c2)o1)Nc1ccc(Br)cc1,81.4%
18,COc1ccc2nc(Cl)c(-c3cc(-c4ccccc4)nc(N)n3)cc2c1,59.8%
19,O=C(CNc1nc(-c2ccccc2)cs1)Nc1ccc(Cl)cc1[N+](=O)[O-],-8.05% (active)

row,Compound,growth
1,C/C(=C\CSc1ccccc1C(=O)O)CCCC(C)CCCC(C)CCCC(C)C (centres undefined),43.3%
2,COc1ccc2[nH]c(=O)c(CSc3cccc(N)c3)cc2c1,48.7%
3,Cn1cc(-c2cc(N)n3nc(-c4c[nH]c5ccc(Br)cc45)cc3n2)c2cccnc21,-86.7% (active)
4,N#Cc1c(NC(=O)c2ccc(C(F)(F)F)c(Cl)c2)sc2c1CCC(=O)C2,-79.9% (active)
5,COc1ccc(OC)c(/C=N/NC(=O)c2ccc3nc(-c4ccc(Cl)cc4)[nH]c3c2)c1,57.5%
6,CC(=O)NNc1ccc2nnc(-c3ccc(Br)cc3)n2n1,81.7%
7,COc1cc(OC(F)(F)F)ccc1C(=O)Nc1sc2c(c1C#N)CCC(=O)C2,46.7%
8,Cc1nc2c(cnn2-c2ccccc2)c(=O)n1-c1ccc(NC(=O)c2ccc(F)cc2)cc1,30.2%
9,COc1cccc(/C=N/NC(=O)c2ccc3nc(-c4ccc(Cl)cc4)[nH]c3c2)c1O,-53.8% (active)
10,Cc1cccc2cc(-c3cc(-c4ccccc4)nc(=S)[nH]3)c(Cl)nc12,76.5%
11,Cc1cc2nc3c4ccccc4n(CCO)c3nc2cc1C,84.5%
12,OCc1[nH]nc2cc(Nc3ncc4ccc(Br)c(OC5CCC(O)CC5)c4n3)ccc12 (centres undefined),-27.8% (active)
13,COc1cccc(/C=C2\N=C(C)N(CCc3ccc(S(N)(=O)=O)cc3)C2=O)c1,95.6%
14,C=C1CCC2C3(C)COC(c4cc(F)cc(F)c4)OC3CCC2(C)C1C/C=C1/C(=O)OCC1O (centres undefined),-42.8% (active)
15,CN(C(=O)c1ccc(C(F)(F)F)cc1C(F)(F)F)c1sc2c(c1C#N)CCC(=O)C2,73.7%
16,N#Cc1c(NC(=O)c2cccc(C(F)(F)F)c2)sc2c1CCC(O)=C2,22.8%
17,COc1cc(/C=N/NC(=O)c2ccc3nc(-c4ccc(Cl)cc4)[nH]c3c2)cc(OC)c1OC,9.25% (active)
18,N#Cc1c(NC(=O)c2ccc(C(F)(F)F)cc2)sc2c1CCC(O)=C2,16.9%
19,O=C1Nc2ccc(F)cc2/C1=C/c1cccc(OCc2ccccc2)c1,18.4%

# Tested on: SN12C renal
# Test: as above
# Settings: 10 µM
row,Compound,growth
1,O=C1Nc2ccc(Cl)cc2/C1=C/c1cccc(OCc2ccccc2)c1,36.1%
2,Cc1ccc(-c2cc(-c3cc4ccccc4nc3Cl)[nH]c(=S)n2)cc1,63.8%
3,Cc1cc(C)cc(Oc2cccc(-c3c(C)nnn3C3CCN(CCN(C)C)CC3)n2)c1,41.4%
4,Nc1nnc(-c2c[nH]c3ccc(F)cc23)c(-c2c[nH]c3ncccc23)n1,46.9%
5,O=C1Nc2cc(Cl)ccc2/C1=C/c1cccc(OCc2ccc(Br)cc2F)c1,17.6%
6,Nc1nc(-c2ccccc2)cc(-c2cc3ccccc3nc2Cl)n1,83%
7,O=C(CSc1nnc(-c2ccc3nc(-c4ccccc4)[nH]c3c2)o1)Nc1ccc(Br)cc1,45.8%
8,COc1ccc2nc(Cl)c(-c3cc(-c4ccccc4)nc(N)n3)cc2c1,10%
9,O=C(CNc1nc(-c2ccccc2)cs1)Nc1ccc(Cl)cc1[N+](=O)[O-],-28.7% (active)
10,CC(=O)NNc1ccc2nnc(-c3ccc(Br)cc3)n2n1,105%
11,Cc1nc2c(cnn2-c2ccccc2)c(=O)n1-c1ccc(NC(=O)c2ccc(F)cc2)cc1,74.4%
12,Cc1cccc2cc(-c3cc(-c4ccccc4)nc(=S)[nH]3)c(Cl)nc12,89.2%
13,Cc1cc2nc3c4ccccc4n(CCO)c3nc2cc1C,43.5%
14,OCc1[nH]nc2cc(Nc3ncc4ccc(Br)c(OC5CCC(O)CC5)c4n3)ccc12 (centres undefined),1.92% (active)
15,C=C1CCC2C3(C)COC(c4cc(F)cc(F)c4)OC3CCC2(C)C1C/C=C1/C(=O)OCC1O (centres undefined),-31.6% (active)
16,O=C1Nc2ccc(F)cc2/C1=C/c1cccc(OCc2ccccc2)c1,20.2%
